Entries with a potency or affinity are not part of this list. Inconclusive results are not listed.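 The calls were made as follows: active = samples whose fitted half-maximal inhibition concentration is no more than ten times the top valid dose tested; inconclusive = flat response between -70 and -30, or invalid curve fit; inactive = flat within 30 of zero, potency above limit, or signal rising.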
Each compound was assayed against Trypsin (Sus scrofa) (UniProt P00761) (assay: porcine trypsin inhibitors, dose response, selectivity assay for Rce1 protease inhibitor project, biochemical, quenched peptide fluorescence, cherry-pick (AID 488789;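 also: more negative means stronger trypsin inhibition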)). Details: quenched peptide cleavage fluorescence; series mostly up to 10 µM; activity change, negative = inhibition: at the top concentration.
Trypsin (Sus scrofa), sequence (P00761 whole entry, looked up): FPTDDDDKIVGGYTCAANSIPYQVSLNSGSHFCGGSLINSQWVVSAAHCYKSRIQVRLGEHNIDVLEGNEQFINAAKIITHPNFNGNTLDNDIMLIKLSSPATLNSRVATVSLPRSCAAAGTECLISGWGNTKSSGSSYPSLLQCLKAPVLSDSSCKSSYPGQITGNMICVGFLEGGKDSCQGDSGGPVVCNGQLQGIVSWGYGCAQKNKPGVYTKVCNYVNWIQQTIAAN

Activity change, negative = inhibition, inactive:
Nc1nc2n[nH]nc2c(=O)[nH]1 8.03%, CCOc1cccc(-c2c(C(=O)N/N=C/c3c(F)cccc3Cl)nnn2-c2nonc2N)c1 2.04%, COC(C/C=C/C(=O)[C@H](C)OCc1ccccc1)OC 6.3%, CN(C)CCN(C(=O)c1ccc2ccccc2c1)c1nc2ccc(Br)cc2s1 6.49%, CC(C)c1c(C(=O)N/N=C/c2cccc3ccccc23)nnn1-c1nonc1N 21.5%, CC(=O)Nc1ccc(Cl)cc1C1COC(=O)C1=N (configuration not stated) 13.5%, COc1ccc(Cn2c(N)c(S(=O)(=O)c3cccs3)c3nc4ccccc4nc32)cc1 10.7%, COC(=O)c1sccc1NC(=O)CSc1nnnn1-c1ccccc1C 4.34%, O=C(NCC1CC1)c1cc(-c2ccccc2)nn1CC1CC(c2cccc([N+](=O)[O-])c2)=NO1 (configuration not stated) 11%, Cc1cc(C)c2cc(C#N)c(NCCCNC(=O)CCC(=O)O)nc2c1 -7.75%, CCCn1c(O)c(N=NC(=O)CNC(=O)Cc2ccc(OC)cc2)c2ccccc21 13.3%, CN(C(=O)COC(=O)c1cn(-c2ccccc2)nc1-c1ccccc1)C1CCS(=O)(=O)C1 (configuration not stated) 14.9%, COC(C/C=C/[C@H](O)[C@H](C)OCc1ccccc1)OC 27.8%, COC(C[C@@H]1O[C@@H]1C(=O)[C@@H](C)OCc1ccccc1)OC -0.595%, CCn1cc(/C=C(\NC(=O)c2ccccc2F)C(=O)N2CCOCC2)c2ccccc21 9.46%, O=[N+]([O-])c1cc(S(=O)(=O)N2CCCC2)ccc1NN=C1CCCCC1 6.92%, COc1ccc(-c2nc3ncccc3o2)cc1NC(=O)c1ccco1 1.35%, O=C1CCCC(O)=C1N=Nc1ccc2ncsc2c1 3.04%, COc1cc2ccccc2cc1C(=O)N(CCN(C)C)c1nc2ccc(C)cc2s1 -0.713%, CCCNC(=O)c1c(N)n(-c2ccc(S(N)(=O)=O)cc2)c2nc3ccccc3nc12 -3.19%, CCOC(=O)c1c(NC(=O)COc2ccccc2F)sc2c1CC(C)(C)NC2(C)C 0.00696%, O=C(C1CCC(=O)N(C2CC2)C1)N1CCN(c2ccccc2Cl)CC1 (configuration not stated) 2.53%, COc1cccc(/C=N/NC(=O)c2nnn(-c3nonc3N)c2C(C)C)c1OCc1ccc(F)cc1 5.63%, CN1CCN(C(=S)NC(=O)c2ccccc2Cl)CC1 2.37%, FC(F)(F)c1cc(Oc2ccccc2)ncc1-c1nnc(-c2ccccc2Cl)o1 16%, COc1cc2c(cc1OC)C(C)=NC1(CCCCC1)C2 -10.1%, N#Cc1c(OCC(=O)c2ccccc2)nc2c(c1-c1ccco1)CCc1ccccc1-2 6.46%, Cc1nn(CCC(=O)O)c2nc(-c3cccnc3)cc(C(F)(F)F)c12 9.33%, COc1cccc(NC(=O)Nc2cccn(Cc3ccc(C)cc3)c2=O)c1 5.65%, Cc1ccc(-c2nc(SCC(=O)N(C)C3CCS(=O)(=O)C3)[nH]c2-c2ccc(C)cc2)cc1 (configuration not stated) -6.71%, CC(=O)c1c(O)cc(O)c(C(C)=O)c1O -4.71%, Cc1ccc(C2(COC(=O)C(C)C)CO2)c(OC(=O)C(C)C)c1 (configuration not stated) 8.63%, COc1ccc(-c2cn3ccccc3n2)cc1[N+](=O)[O-] 1.24%, CC(=O)Oc1ccc(C(=O)Nc2ccc(S(=O)(=O)NCC3CCCO3)cc2)cc1 (configuration not stated) 4.09%, CC(C)c1ccc(/C=C2\SC(=S)N(CCC(=O)NCCCn3ccnc3)C2=O)cc1 26.8%, Cc1ccc(-c2cc3cccc[n+]3cc2-c2ccc(C)cc2)cc1 16.4%, CC(C)CNC(=O)COc1cccc(C(=O)NCc2ccccc2)c1 7.6%

From PubChem BioAssay AID488789 (Broad Institute, 2010)
